Bioassay records (PubChem)
N-glyco inh = N-linked glycosylation inhibition; D54 ERlucT glycosylation luciferase reporter, 24 h; percent of 100 nM tunicamycin response; reporter increase, % at 12.5 µM; 0.23% of 360,000 active; AID 588692;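 active = mean luciferase reporter signal, scaled so untreated is 0 and the glycosylation-blocking control 100, at or above a set limit in every replicate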;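 also: luciferase carries N-glycosylation sites so blocking glycosylation raises the light; 0% = median of neutral control wells and 100% = median of 100 nM tunicamycin wells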
Casp6 inh = inhibitors of human caspase-6; P55212; purified caspase-6, Z-VEID-R110 cleavage fluorescence; inhibition, % at 12.5 µM; 0.53% of 350,000 active;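 active = mean inhibition across replicates at least about 35%, with every replicate also reaching that limit, limit read from the data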;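 also: 0% = median of neutral control wells and 100% = no fluorescence left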
NSD2 HMT inh = blocks human histone methyltransferase NSD2. NSD2 peptide methylation, AlphaScreen, 120 min. inhibition, % at 12.5 µM. 0.54% of 310,000 active. AID 743445; in the data active = inhibition above about 50%
CDK5 p35 inh = CDK5/p35 (human) kinase inhibition | Q00535+Q15078 | Recombinant CDK5/p35, ADP-Glo luminescence, 60 min | inhibition, % at 10 µM | 0.01% of 330,000 active;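 active = highest replicate inhibition of at least 50% and at least 75% of replicates reaching 50%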;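 also: plate controls were DMSO neutral control for no effect and GW8510 at 10 µM for full effect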
SUMO Mot1 rescue = SUMOylation pathway inhibition by Mot1-301 growth rescue; growth rescue, % at 18.8 µM; S. cerevisiae Mot1-301 growth rescue, ATP luminescence, 38.5C; percent above DMSO median, 100 means doubled; 1% of 320,000 active;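 active = every valid replicate shows activation above 250% relative to neutral control wells; inactive = the rest, any valid replicate at or below 250%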;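 also: OY570 slx delta 5 strain wells were the positive control but not used for scaling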
ALR inh = human ALR oxidase inhibition via reduced H2O2; inhibition, % (test concentration not listed); AID 485317; 3.8% of 290,000 active; purified ALR, DTT oxidation, H2O2 HRP-luminol luminescence;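 active = mean replicate inhibition above about 79%, with every replicate also reaching it, limit read from the data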
Target sequence (P55789 whole entry, looked up): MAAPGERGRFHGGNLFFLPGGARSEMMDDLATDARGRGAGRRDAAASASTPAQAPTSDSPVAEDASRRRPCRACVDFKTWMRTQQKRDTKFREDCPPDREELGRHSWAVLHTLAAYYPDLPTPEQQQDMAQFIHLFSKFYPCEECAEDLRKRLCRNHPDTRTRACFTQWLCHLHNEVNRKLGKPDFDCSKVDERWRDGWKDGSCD
The depositor's hits bear a star; / = no result shown. In the library only some 3.9% were active in any assay of this set; here they are far more common.

SMILES	N-glyco inh	Casp6 inh	NSD2 HMT inh	CDK5 p35 inh	SUMO Mot1 rescue	ALR inh
Cc1ccc(CS/C(Nc2ccccc2C)=C(\C#N)C(=O)NCc2ccco2)c(C)c1	-4	/	1	0	-29	99*
Cc1ccc(N2CCN(CCCN3C(=O)C4CCCN4C3=O)CC2)cc1 (configuration not stated)	0	2	4	1	-11	98*
COc1cccc(-c2nc(CS(=O)CC(=O)NCCc3ccc(C)cc3)c(C)o2)c1 (configuration not stated)	1	1	0	/	11	14
Cc1cc(C)c2ccc(N)nc2c1O	-3	/	/	0	/	91*
C[C@H]1CN([C@@H](C)CO)C(=O)c2cccc(NC(=O)c3nc4ccccc4s3)c2O[C@@H]1CN(C)S(=O)(=O)c1ccc(Cl)cc1	/	2	/	/	/	/
Cc1cc(Br)cc2c1NC(=O)C2(c1c(C)n(C)n(-c2ccccc2)c1=O)c1c(C)n(C)n(-c2ccccc2)c1=O	1	/	/	1	-23	2
CCOC(=O)C1CCN(Cc2cc(Cl)c3ccccc3c2O)CC1	44*	/	0	1	93	/
CN(C)C(=O)[C@@H]1[C@@H](CO)[C@@H]2Cn3c(ccc(/C=C/c4ccccc4)c3=O)[C@@H]2N1C(=O)c1cnccn1	/	-2	/	/	/	/
COc1cc(/C=C/C(=O)OCC(=O)NCCC2=CCCCC2)cc(OC)c1OC	2	6	1	-2	60	-4
CC(=O)C1=C(C)Nc2ncnn2C1c1cccc(O)c1 (configuration not stated)	3	-2	0	-1	336*	23
CC(C)NC(=O)C1(C)CCN1C(=O)c1ccc2c(c1)OCO2 (configuration not stated)	2	71*	0	/	/	/
Cc1ccc(-n2c(C)n[nH]c2=S)cc1	4	/	3	-10	0	95*
CN(C)C(=O)[C@H]1[C@H](CO)[C@H]2Cn3c(ccc(C4=CCCCC4)c3=O)[C@H]2N1Cc1ccccn1	/	0	/	/	/	/
Cc1ccc(S(=O)(=O)N2CC[C@@H]3[C@H]2c2cc(-c4ccc(C#N)cc4)ccc2N(C)[C@H]3CO)cc1	/	1	/	/	/	/
O=C(CSCc1ccc(Cl)cc1)Nc1cccc(C(=O)Nc2ccccc2C(=O)O)c1	0	/	-3	-1	-8	98*
COc1ccc(S(=O)(=O)Nc2ccc3c(c2)C(=O)N([C@H](C)CO)C[C@H](C)[C@H](CN(C)C(=O)Nc2ccc(F)cc2)O3)cc1	/	-4	/	/	/	/
CCOc1cc(/C=N/NC(=O)CCn2nnc3ccccc32)ccc1O	-1	0	9	0	-16	100*
O=C(Cc1ccccc1)NCC1COc2ccccc2O1 (configuration not stated)	-1	1	0	0	-6	/
CNC[C@H]1Oc2ncc(-c3ccccc3C)cc2C(=O)N([C@H](C)CO)C[C@H]1C	/	1	/	/	/	/
O=C(CCl)c1cc2c3c(c1)CC(=O)N3CCC2	1	10	1	2	22	98*
CN(C)CCCNC(=O)C[C@@H]1CC[C@@H]2[C@@H](COc3ccc(NC(=O)NC4CCCC4)cc3C(=O)N2C)O1	/	-2	/	/	/	/
CCN(CC)c1ccc(CNc2nnnn2C)cc1	2	2	5	0	8	99*
C[C@@H]1CN([C@@H](C)CO)C(=O)c2c(c3ccccc3n2C)-c2ccccc2CO[C@H]1CN(C)S(=O)(=O)CC(F)(F)F	/	1	/	/	/	/
CCOC(=O)Nc1ccc2c(c1)N(C(=O)CCN1CCN(C)CC1)c1ccccc1S2	0	/	6	-1	7	1
CC(=O)c1sc2nc(-c3ccco3)ccc2c1N	5	64*	-1	/	-6	-18
COC1=C/C(=C/c2c(N)n3nc(-c4ccc(C)cc4)sc3nc2=O)C=CC1=O	1	9	14	-5	/	/
COc1ccc(-c2nc(CSCC(=O)NCCC3=CCCCC3)c(C)o2)cc1OC	-2	/	1	1	36	100*
CC1(C)CC(NC(=O)c2ccccc2)CC(C)(C)N1	1	3	-3	2	-19	/
CCCN1CCC(=O)N([C@H](CSc2ccc(OC)cc2)c2ccccc2)CC1	-3	-5	/	0	4	98*
